Consider 1 compound from the supplement of paper PMC11732987, “Enantioselective OTUD7B fragment discovery through chemoproteomics screening and high-throughput optimisation” (Communications Chemistry, 2025).

Holding throughout (assay): log2 ratio of Biotin-Ahx-Ub-VS probe labelling (fragment/DMSO); higher = less target engagement (more negative = stronger competition), active = hit call of the paper (q ≤ 0.05, log2 ratio ≤ -1)
Common to all, as to settings: compound concentration: 200 uM; treatment time: 3 h

For assay [1], the target named is T1, OTUD6B (UniProt Q8N6M0).
T1 sequence (whole entry): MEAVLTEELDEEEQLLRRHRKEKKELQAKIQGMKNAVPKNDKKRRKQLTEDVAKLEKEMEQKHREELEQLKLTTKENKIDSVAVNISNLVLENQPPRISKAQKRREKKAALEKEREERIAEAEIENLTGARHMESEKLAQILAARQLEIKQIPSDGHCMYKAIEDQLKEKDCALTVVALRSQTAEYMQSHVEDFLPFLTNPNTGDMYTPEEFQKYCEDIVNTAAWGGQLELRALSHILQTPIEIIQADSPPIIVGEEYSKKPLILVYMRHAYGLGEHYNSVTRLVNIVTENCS
The gist of the method:
(§1)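 The table lists average log2 ratios of fragment over vehicle, from an unpaired t-test on global-median-normalised Spectronaut label-free quantities. Proteins with ≥2 unique peptides were used. Samples were HEK293T lysate (495 µg) treated in triplicate with fragment at 200 µM or vehicle for 3 h, then with Biotin-Ahx-Ub-VS (0.5 µM final) for 1 h, with labelled DUBs NeutrAvidin-enriched and run by diaPASEF LC-MS/MS.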

Assay [2] concerns the target T2, OTUD7B (UniProt Q6GQQ9).
T2 sequence (whole entry): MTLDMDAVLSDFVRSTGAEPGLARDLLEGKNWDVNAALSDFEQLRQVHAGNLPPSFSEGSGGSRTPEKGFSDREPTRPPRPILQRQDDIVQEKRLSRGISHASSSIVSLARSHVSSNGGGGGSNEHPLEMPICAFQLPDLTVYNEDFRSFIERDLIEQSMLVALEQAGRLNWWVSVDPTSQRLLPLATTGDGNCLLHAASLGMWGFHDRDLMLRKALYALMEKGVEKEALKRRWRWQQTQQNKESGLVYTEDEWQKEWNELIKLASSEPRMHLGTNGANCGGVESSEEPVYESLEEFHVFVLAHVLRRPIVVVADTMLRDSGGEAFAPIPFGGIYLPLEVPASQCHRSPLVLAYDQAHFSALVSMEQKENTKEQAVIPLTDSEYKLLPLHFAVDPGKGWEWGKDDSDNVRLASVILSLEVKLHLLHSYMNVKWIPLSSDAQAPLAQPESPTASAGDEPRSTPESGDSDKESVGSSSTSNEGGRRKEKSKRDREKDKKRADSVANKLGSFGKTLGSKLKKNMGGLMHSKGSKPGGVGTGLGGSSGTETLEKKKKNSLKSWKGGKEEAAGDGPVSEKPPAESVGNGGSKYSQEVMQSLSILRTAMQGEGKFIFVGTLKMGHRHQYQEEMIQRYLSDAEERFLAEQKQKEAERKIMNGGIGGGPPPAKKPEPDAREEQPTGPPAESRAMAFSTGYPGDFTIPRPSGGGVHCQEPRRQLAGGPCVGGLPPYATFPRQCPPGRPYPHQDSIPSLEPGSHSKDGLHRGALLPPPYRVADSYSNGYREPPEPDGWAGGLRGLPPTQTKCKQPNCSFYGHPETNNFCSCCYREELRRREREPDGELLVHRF
Summed up: as §1

The target of assay [3] is PRPF8 (UniProt Q6P2Q9). The gist of the method: as §1
Assay [4] has as its target T3, PSMD7 (UniProt P51665).
T3 sequence (whole entry): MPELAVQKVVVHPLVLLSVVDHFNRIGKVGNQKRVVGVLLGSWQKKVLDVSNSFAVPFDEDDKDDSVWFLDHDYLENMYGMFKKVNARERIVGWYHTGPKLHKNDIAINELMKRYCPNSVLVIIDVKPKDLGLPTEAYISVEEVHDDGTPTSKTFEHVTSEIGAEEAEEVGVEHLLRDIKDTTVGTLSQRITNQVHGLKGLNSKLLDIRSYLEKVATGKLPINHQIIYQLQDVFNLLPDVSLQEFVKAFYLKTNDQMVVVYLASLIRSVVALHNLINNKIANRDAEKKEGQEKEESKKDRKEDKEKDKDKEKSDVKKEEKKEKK
Summed up: as §1

The target in assay [5] is UCHL1 (UniProt P09936). Summed up: as §1
In assay [6] the target is T4, UCHL3 (UniProt P15374).
T4 sequence (whole entry): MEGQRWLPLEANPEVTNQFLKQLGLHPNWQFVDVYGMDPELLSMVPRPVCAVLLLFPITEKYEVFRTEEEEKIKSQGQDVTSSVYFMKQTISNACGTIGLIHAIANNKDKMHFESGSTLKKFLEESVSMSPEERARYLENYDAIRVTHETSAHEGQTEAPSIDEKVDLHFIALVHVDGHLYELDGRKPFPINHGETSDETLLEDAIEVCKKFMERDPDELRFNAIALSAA
Summed up:
as §1

In assay [7] the target is T5, UCHL5 (UniProt Q9Y5K5).
T5 sequence (whole entry): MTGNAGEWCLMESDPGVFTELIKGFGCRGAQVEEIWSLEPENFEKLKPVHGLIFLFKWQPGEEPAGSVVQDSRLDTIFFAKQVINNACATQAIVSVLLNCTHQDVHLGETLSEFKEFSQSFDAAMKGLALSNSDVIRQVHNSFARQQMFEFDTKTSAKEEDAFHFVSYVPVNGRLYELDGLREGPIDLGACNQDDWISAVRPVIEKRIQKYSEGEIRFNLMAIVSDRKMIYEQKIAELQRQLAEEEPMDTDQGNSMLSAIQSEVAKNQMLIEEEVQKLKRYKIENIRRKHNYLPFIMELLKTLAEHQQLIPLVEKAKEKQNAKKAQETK
Summed up: as §1

The target in assay [8] is USP10 (UniProt Q14694). The gist of the method:
as §1

The target in assay [9] is T6, USP15 (UniProt Q9Y4E8).
T6 sequence (whole entry): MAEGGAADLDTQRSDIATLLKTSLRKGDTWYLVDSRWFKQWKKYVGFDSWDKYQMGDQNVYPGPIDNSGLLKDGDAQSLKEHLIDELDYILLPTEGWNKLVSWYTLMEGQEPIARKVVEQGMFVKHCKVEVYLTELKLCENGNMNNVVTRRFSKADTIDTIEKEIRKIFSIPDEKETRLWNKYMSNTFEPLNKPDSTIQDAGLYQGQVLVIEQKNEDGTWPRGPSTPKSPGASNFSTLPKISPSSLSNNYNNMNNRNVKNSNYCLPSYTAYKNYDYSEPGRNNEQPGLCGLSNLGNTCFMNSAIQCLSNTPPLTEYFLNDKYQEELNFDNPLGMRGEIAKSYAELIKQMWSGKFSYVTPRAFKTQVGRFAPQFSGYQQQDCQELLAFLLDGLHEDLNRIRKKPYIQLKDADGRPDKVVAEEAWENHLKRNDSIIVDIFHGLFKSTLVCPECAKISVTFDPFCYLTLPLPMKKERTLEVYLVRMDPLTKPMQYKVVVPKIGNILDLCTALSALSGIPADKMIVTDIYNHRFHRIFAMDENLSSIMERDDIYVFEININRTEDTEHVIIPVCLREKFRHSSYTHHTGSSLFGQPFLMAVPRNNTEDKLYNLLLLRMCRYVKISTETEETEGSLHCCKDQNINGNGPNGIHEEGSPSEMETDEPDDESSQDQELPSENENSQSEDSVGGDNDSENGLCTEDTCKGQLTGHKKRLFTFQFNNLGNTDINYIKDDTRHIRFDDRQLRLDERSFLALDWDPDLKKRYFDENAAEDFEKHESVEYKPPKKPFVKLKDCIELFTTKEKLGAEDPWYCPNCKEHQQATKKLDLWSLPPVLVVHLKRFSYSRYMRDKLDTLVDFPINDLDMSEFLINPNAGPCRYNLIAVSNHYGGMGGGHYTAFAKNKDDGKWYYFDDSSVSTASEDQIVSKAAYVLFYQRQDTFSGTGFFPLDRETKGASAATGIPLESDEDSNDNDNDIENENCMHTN
The gist of the method:
as §1

The target of assay [10] is USP16 (UniProt Q9Y5T5). Summed up: as §1

A number with no mark means an inactive call.

Sequence of USP10 (Q14694 whole entry): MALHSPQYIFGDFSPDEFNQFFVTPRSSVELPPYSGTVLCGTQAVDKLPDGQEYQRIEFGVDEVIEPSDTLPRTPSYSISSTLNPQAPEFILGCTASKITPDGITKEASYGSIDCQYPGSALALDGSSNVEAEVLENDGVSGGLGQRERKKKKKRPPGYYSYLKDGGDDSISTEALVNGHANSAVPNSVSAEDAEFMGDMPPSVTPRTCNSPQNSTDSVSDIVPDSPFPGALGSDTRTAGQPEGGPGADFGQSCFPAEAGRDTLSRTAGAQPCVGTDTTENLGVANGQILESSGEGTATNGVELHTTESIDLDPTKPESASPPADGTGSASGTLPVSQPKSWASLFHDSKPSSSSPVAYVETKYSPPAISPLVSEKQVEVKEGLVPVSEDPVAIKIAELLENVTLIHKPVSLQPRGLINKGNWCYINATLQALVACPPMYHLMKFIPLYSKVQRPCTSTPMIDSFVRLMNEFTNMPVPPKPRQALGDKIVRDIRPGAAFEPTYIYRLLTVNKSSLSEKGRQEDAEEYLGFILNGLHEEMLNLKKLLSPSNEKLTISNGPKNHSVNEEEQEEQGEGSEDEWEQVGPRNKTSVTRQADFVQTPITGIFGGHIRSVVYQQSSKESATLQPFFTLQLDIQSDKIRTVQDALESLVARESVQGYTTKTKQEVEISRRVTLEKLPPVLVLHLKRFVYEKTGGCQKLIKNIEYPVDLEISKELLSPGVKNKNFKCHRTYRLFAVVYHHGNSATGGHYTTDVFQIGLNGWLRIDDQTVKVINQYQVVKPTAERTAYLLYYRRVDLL
Sequence of USP16 (Q9Y5T5 whole entry, looked up): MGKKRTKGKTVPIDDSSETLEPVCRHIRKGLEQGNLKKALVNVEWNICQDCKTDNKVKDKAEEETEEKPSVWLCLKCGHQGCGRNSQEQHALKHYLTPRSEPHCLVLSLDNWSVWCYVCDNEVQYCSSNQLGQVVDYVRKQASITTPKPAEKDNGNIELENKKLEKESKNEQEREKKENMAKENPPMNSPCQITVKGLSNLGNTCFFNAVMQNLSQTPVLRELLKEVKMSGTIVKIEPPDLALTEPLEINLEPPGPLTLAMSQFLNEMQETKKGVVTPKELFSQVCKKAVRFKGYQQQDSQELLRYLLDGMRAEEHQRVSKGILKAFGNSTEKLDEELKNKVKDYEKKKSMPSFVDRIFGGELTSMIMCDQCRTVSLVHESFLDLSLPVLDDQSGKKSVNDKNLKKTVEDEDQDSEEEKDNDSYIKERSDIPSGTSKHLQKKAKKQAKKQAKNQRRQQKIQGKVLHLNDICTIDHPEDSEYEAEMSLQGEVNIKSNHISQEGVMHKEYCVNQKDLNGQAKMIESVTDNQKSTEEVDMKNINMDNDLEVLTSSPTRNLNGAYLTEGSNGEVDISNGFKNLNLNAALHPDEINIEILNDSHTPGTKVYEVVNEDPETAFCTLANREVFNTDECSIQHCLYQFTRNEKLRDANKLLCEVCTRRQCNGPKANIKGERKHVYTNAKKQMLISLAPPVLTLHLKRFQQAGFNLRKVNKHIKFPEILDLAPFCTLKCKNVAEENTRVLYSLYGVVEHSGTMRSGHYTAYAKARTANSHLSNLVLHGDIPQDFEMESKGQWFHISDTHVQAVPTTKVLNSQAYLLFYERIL
Sequence of UCHL1 (P09936 whole entry, looked up): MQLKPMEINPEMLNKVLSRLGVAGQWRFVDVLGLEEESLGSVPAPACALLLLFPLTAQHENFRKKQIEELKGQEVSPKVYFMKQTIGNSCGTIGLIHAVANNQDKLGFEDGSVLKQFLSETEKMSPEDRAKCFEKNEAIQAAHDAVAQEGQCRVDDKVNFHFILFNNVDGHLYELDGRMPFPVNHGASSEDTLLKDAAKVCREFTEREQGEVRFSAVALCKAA

As to `Cc1cccc(NC(=O)[C@@H]2CCCN2C(=O)CCl)n1`, the “log2 ratio of Biotin-Ahx-Ub-VS probe labelling” value in assay [1] was -0.319; in assay [2], -0.29; in [3] it was -0.0295; in assay [4], -0.254; in [5] it was -1.67 (active); in assay [6], -0.737. Moreover, the “log2 ratio of Biotin-Ahx-Ub-VS probe labelling” value was -0.436 in assay [7], -0.09 in assay [8], -0.215 in assay [9] and -0.0941 in assay [10].
